# Results from PubChem BioAssay (NCATS).
# Results filed as inconclusive are left out. Entries that show only a call come without a potency. Activity calls are given as the source filed them. Calls follow the shape of the dose curve; as a rule, active = well fitted activation curve with a large enough effect; inconclusive = small, poorly fitted or top-dose-only effect; inactive = no such curve, though single readings can be large or run the other way.
# Target: D(1A) dopamine receptor (Homo sapiens) (UniProt P21728)
# Sequence (P21728 whole entry, looked up): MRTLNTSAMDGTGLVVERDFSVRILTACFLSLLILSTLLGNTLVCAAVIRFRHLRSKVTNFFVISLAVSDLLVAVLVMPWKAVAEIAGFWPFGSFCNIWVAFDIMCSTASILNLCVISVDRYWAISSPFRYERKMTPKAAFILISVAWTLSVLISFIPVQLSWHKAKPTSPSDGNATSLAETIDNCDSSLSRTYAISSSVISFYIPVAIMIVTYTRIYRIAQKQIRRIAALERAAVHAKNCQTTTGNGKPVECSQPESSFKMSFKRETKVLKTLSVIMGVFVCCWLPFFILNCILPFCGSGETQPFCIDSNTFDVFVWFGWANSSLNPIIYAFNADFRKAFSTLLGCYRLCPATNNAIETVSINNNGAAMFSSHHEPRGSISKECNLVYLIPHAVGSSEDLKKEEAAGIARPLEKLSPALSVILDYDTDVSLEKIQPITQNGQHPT
# Assay: HTS Assay for Allosteric Agonists of the Human D1 Dopamine Receptor: Primary Screen for Potentiators (AID 488982)
# Conditions: HEK293 T-REx D1 inducible cells, calcium flux, kinetic fluorescence; series mostly up to 8.37 µM
# Source text: Dopamine receptors (DARs) are involved in the etiology and/or therapy of a number of neuropsychiatric and endocrine disorders. For instance, all receptor-based antiparkinsonian drugs work via stimulating the […] DAR subtype whereas all FDA-approved antipsychotic agents are antagonists of this receptor. […] There are three different types of allosteric modulators that we are seeking, two of which will stimulate or augment receptor signaling, allosteric agonists and potentiators, while the third, allosteric antagonists, will attenuate receptor signaling. The present primary screening assay measures compound agonism by tracking calcium flux in a […], inducible Hek293 Trex D1 cell line.
# Freshly passaged cells are plated in 1536 well black, clear bottom plates at a density of 4000 cells/well in 3 ul of complete media containing 1x tetracycline inducer. After an overnight incubation at 30 C in 5% CO2, cells are loaded with 2 ul of the no wash Calcium Assay Kit (ABD Bioquest) and incubated at room temperature for 30 to 90 minutes. A 10 cycle (1 second/cycle) baseline measurement is taken and then the FDSS online 1536 pintool delivers 23 nl of compound library (as well as dopamine controls) to the plate. The plate is measured for kinetically at 1 cycle/sec for 180 seconds and is considered to be the agonist portion of the assay (eg, compounds which activate a positive calcium response during this portion are flagged as potential agonists). Following the 180 second read, 1 ul of an EC20 of dopamine is delivered by an onboard pipette head. Measurements are taken kinetically for an additional 180 seconds.
# Potency is read from the fitted curve at half-maximal effect.
row,Structure (SMILES),Potency
1,NC(N)=Nc1ccc2[nH]c3c(c2c1)C[C@@]1(O)[C@H]2Cc4ccc(O)c5c4[C@@]1(CCN2CC1CC1)[C@H]3O5,inactive
2,NCC(CP(=O)(O)O)c1ccc(Cl)cc1 (stereo not given),inactive
3,CN1CC[C@@]2(C)c3cc(OC(=O)Nc4ccccc4)ccc3N(C)[C@@H]12,inactive
4,CCNC(=O)[C@H]1O[C@@H](n2cnc3c(N)ncnc32)[C@H](O)[C@@H]1O,inactive
5,NNC(N)=O,inactive
6,CCn1cnc2c(Nc3cccc(Cl)c3)nc(N[C@@H]3CCCC[C@@H]3N)nc21,inactive
7,O=C1CC[C@@]2(O)C3Cc4ccc(O)c5c4C2(CCN3CC2CC2)[C@H]1O5 (stereo not given in full),inactive
8,NC(C(=O)O)c1cc(=O)[nH]o1 (stereo not given),inactive
9,NC(=O)CI,inactive
10,C=CCN1CC[C@]23c4c5ccc(O)c4O[C@@H]2/C(=N/N=C2\CC[C@@]4(O)C6Cc7ccc(O)c8c7[C@@]4(CCN6CC=C)[C@@H]2O8)CC[C@@]3(O)C1C5,inactive
11,C[C@H](N)CN1CCc2ccc(Br)cc21,inactive
12,CC(N)[C@H](O)c1ccc(O)c(O)c1 (stereo not given in full),inactive
13,CC12NC(Cc3ccccc31)c1ccccc12 (stereo not given),inactive
14,CC(N)Cc1c[nH]c2ccc(O)cc12 (stereo not given),inactive
15,NC(=O)COc1c(F)cc(SCCNS(=O)(=O)c2ccccc2)cc1F,inactive
16,C[N+]1(C)CCN(c2ccccc2)CC1,inactive
17,COc1ccc2c(c1)/C(=C/c1cnc[nH]1)C(=O)N2,inactive
18,C[C@H](N)Cc1cccc(C(F)(F)F)c1,inactive
19,COc1ccc2[nH]cc(CCN)c2c1,inactive
20,C[N+]1(C)CCc2cc3c(cc2[C@H]1[C@@H]1OC(=O)c2c1ccc1c2OCO1)OCO3,inactive

row,Structure (SMILES),Potency
1,CC(N)c1cccc(Cl)c1Cl (stereo not given),inactive
2,COC(=O)N1CCN(C(=O)Cc2ccc(Cl)c(Cl)c2)C(CN2CCCC2)C1 (stereo not given),inactive
3,Ic1ccccc1CNC1C2CCN(CC2)C1C(c1ccccc1)c1ccccc1 (stereo not given),4.11 µM (active)
4,CC1(C(=O)O)C2CCC(O2)C1(C)C(=O)O (stereo not given),inactive
5,CCCN1CC[C@@H]2c3cc(O)ccc3CC[C@@H]21,inactive
6,CCCN(CCC)[C@@H]1CCc2cccc(O)c2C1,inactive
7,C[C@@H]1O[C@H](C[N+](C)(C)C)CS1,inactive
8,CCCCCCCCCCCCCC(=O)O[C@@H]1[C@@H](C)[C@@]2(O)[C@@H](C=C(CO)C[C@@]3(O)C(=O)C(C)=C[C@@H]23)C2C(C)(C)[C@@]21OC(C)=O (stereo not given in full),inactive
9,CCOC(=O)c1ncn2c1[C@@H]1CCCN1C(=O)c1cc(OC)ccc1-2,inactive
10,COc1ccc2c(c1)c(CCN1CCOCC1)c(C)n2C(=O)c1cccc(Cl)c1Cl,inactive
11,CC(C)(C)c1o[nH]c(=O)c1CC(N)C(=O)O (stereo not given),inactive
12,NCCc1ccc(S(=O)(=O)F)cc1,inactive
13,COc1ccc2c(c1O)-c1cccc3c1[C@@H](C2)N(C)CC3,inactive
14,Cc1o[nH]c(=O)c1CC(N)C(=O)O (stereo not given),inactive
15,CCCN(CCC)C1Cc2cc(OC)c(OC)cc2C1,inactive
16,Cc1c2ccncc2c(C)c2c1[nH]c1ccccc12,inactive
17,CCS(=O)(=O)Nc1cccc(C(=C2CCCCC2)c2cnc[nH]2)c1,inactive
18,CC(=O)c1c(O)c(C)c(O)c(Cc2c(O)c3c(c(C(=O)/C=C/c4ccccc4)c2O)OC(C)(C)C=C3)c1O,inactive
19,C=CCN1CCC23c4c5ccc(O)c4O[C@H]2C(=O)CC[C@@]3(O)C1C5 (stereo not given in full),inactive
20,c1ccc2c(N3CCNCC3)cccc2c1,inactive
